# Results taken from publication PMC4336329 (PLoS ONE, 2015).
# Out of some 310,000 compounds screened, about 14,000 (4.5%) showed an effect of 50% or more. The effect is printed as a negative number. The full list was thinned out, with strong results kept by preference.
# Biological target: human ether-à-go-go-related gene (hERG) potassium channel (human, UniProt Q12809)
# Assay: primary screen, population patch clamp on CHO cells stably expressing hERG; higher = less effect of the substance
# 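Also: peak tail current of the secondary pulse compared with the same well before compound.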
# Chain of human ether-à-go-go-related gene (hERG) potassium channel (Q12809 whole entry, looked up): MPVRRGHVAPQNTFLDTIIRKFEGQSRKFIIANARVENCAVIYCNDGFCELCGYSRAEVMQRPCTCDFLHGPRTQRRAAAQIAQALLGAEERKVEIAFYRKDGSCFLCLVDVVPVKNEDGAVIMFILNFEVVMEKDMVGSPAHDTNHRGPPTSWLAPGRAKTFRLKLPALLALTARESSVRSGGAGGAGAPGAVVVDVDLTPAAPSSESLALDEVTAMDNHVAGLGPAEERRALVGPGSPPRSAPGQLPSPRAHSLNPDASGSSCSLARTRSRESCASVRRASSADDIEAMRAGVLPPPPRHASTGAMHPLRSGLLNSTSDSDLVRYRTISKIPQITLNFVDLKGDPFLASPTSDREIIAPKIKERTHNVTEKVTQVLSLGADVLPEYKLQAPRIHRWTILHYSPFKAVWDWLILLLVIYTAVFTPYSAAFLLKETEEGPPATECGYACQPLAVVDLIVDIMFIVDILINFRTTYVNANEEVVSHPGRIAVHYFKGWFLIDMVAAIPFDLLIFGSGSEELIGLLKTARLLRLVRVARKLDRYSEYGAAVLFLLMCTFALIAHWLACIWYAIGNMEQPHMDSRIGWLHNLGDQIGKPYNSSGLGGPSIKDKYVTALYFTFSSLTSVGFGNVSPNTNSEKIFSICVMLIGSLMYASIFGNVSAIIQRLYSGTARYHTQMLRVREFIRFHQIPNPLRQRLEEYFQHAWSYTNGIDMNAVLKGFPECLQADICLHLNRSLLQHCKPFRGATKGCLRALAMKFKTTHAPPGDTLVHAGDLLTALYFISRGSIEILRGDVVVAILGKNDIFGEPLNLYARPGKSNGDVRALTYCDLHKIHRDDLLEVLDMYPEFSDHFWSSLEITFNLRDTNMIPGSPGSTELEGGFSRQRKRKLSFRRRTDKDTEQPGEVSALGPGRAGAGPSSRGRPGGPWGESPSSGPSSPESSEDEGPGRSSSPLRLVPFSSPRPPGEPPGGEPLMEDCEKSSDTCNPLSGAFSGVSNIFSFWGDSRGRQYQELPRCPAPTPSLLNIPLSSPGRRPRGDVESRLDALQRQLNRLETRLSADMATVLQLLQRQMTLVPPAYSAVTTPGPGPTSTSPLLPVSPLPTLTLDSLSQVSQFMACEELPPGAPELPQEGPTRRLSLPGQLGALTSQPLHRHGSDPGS
row,Structure (SMILES),"hERG current change (%, negative = inhibition) at 10uM [%]"
1,O=C(c1ccc(CNS(=O)(=O)c2ccccc2)cc1)N1CCC2(CC1)OCCO2,-4.16
2,Cc1ccc(S(=O)(=O)Nc2c(NC3CCCCC3)c3ccccc3oc2=O)cc1C,2.53
3,COc1cc2c(cc1OC)CN(CCC(C)c1ccc(Cl)cc1)CC2.O=C(O)/C=C\C(=O)O (stereo not drawn),-72.1
4,COCCOC(=O)C1=C(C)OC(N)=C(C#N)C1c1ccc2c(c1)OCO2 (stereo not drawn),-0.292
5,Cc1sc(NC(=S)NC(=O)c2ccccc2)c(C#N)c1C,0.195
6,O=C(NCCNc1ccc(Cl)cc1[N+](=O)[O-])c1cccnc1,-29.4
7,COc1ccc(NC(=O)c2cccs2)c([N+](=O)[O-])c1,-3.28
8,CN1C(=O)C2(C(C#N)=C(N)N(c3ccc(Cl)cc3)C3=C2C(=O)CC(C)(C)C3)c2ccccc21 (stereo not drawn),-6.79
9,C=CCn1c(SCC(=O)Nc2ccc(C(=O)O)cc2)nnc1-c1cccnc1,34.6
10,COC(=O)c1ccc(NC(=O)c2ccccc2N(C)S(=O)(=O)c2ccccc2)cc1,16.3
11,COc1ccc2[nH]cc(C(=O)CN3CCCCC3)c2c1,-8.72
12,CSCCC(NC(=O)c1ccccc1Cl)C(=O)NC1CCN(Cc2ccccc2)CC1 (stereo not drawn),-50.1
13,CCCN(CCC)CCCNC(=O)C(NS(=O)(=O)c1ccc2c(c1)CCC(=O)N2)c1ccccc1 (stereo not drawn),20.5
14,COc1cccc(C(=O)Nc2cccc(NC(C)=O)c2)c1,-8.39
15,Cc1[nH]n(-c2ccccc2)c(=O)c1N=Nc1cccc(C(=O)O)c1,23.1
16,COc1ccc(/C=N/NC(=O)CCN2CCN(c3ccccc3)CC2)c(OC)c1OC,-3.73
17,Cc1cc([N+](=O)[O-])nn1CC(=O)N/N=C/c1ccccc1F,-5.15
18,C=CCN1C(=O)N/C(=C/c2ccc(C)o2)C1=O,9.15
19,Cc1ccc(-n2c(SCC(=O)N(C)C3CCS(=O)(=O)C3)nc3ccccc3c2=O)cc1 (stereo not drawn),11
20,O=C(OCc1ccc([N+](=O)[O-])cc1)C1CC(=O)N(Cc2ccccc2Cl)C1 (stereo not drawn),-66.4
21,O=C1[C@@H]2Cc3c([nH]c4ccccc34)C(c3ccc([N+](=O)[O-])cc3)N2C(=O)CN1C1CC1 (stereo partly drawn),-25.2
22,CCn1cc(/C=C(\NC(=O)c2ccc(OC)c(OC)c2)C(=O)N2CCN(C)CC2)c2ccccc21,-32.8
23,Cn1cc(CN2CCN(c3ncccn3)CC2)c(-c2cccc(Cl)c2)n1,-20.5
24,O=C(c1ccc2c(c1)N(Cc1ccc(F)cc1)CCS2)N1CCOCC1,-23.3

row,Structure (SMILES),"hERG current change (%, negative = inhibition) at 10uM [%]"
1,CCOC(=O)c1ccc(N=Cc2nc3ccccc3n2C)cc1,7.61
2,CCOC(=O)C1CCN(C(=O)CN2C(=O)c3ccccc3Sc3ncccc32)CC1,6.06
3,CCCCNC(=O)c1cc2c(-c3ccc(Cl)cc3)nn(C)c2s1,-7.09
4,Cc1onc(-c2c(Cl)cccc2Cl)c1C(=O)Nc1nc(C(C)(C)C)cs1,-26.4
5,Cc1ccc(C(=O)CSc2nnc(-c3ccncc3)n2C)cc1,-3.2
6,O=C(Oc1ccc(N(C(=O)c2ccncc2)S(=O)(=O)c2cccs2)cc1)c1ccncc1,3.77
7,COc1ccc(N(C(=O)/C=C/c2ccc(OC)c(OC)c2)C2=CC3CCC(C2)N3C)cc1.Cl (stereo not drawn),-69.6
8,O=C(/C=C/c1ccc([N+](=O)[O-])cc1)N1CCN(Cc2ccccc2)CC1,-66.8
9,Cc1ccc(C(=O)OCC(=O)Nc2ccc(C(N)=O)cc2)s1,10.1
10,Cc1ccc(C)c(OCC(O)CN2CCN(CCN3C(=O)c4cccc5cccc(c45)C3=O)CC2)c1.Cl (stereo not drawn),-67.3
11,O=C(Nc1ccccc1)/C(=C\c1ccco1)NC(=O)c1ccco1,-6.57
12,Cc1ccc(C)c(NC(=O)[C@@H]2CCCN2S(=O)(=O)c2ccccc2F)c1,10.9
13,Cc1cccn2c(=O)c3cc(C(=O)NCC4CCCO4)c(=N)n(CCN4CCOCC4)c3nc12 (stereo not drawn),-69.4
14,COc1cccc(CC2(CO)CCCN(Cc3cn(C)c4ccccc34)C2)c1 (stereo not drawn),-77.9
15,O=C(NCc1ccco1)/C(=C\c1ccccc1)NC(=O)c1ccccc1,6.85
16,CCOc1ccc2[nH]c3nc(SCC(=O)NC4CCCC4)nnc3c2c1,14.1
17,Cc1cc(C)nc(N2CCCC(C(=O)Nc3ccc4nc(C)c(C)nc4c3)C2)n1 (stereo not drawn),9.96
18,N#Cc1c(NCCCO)nc(NCc2ccccc2)c2c1CCN(Cc1ccccc1)C2,-43.4
19,O=C(c1ccco1)N1CCN(C(=O)c2ccccc2OCc2ccc(Cl)cc2)CC1,-75.9
20,COc1ccc(S(=O)(=O)N2CCN(CCOc3ccc(Br)cc3)CC2)cc1OC,-12.8
21,CCCCN1C(=O)C(O)=C(C(C)=O)C1c1ccccc1 (stereo not drawn),11
22,Cc1ccc(N(CC(=O)NCc2ccccc2)C(=O)CCC(=O)Nc2ccccn2)cc1C,16.4
23,O=C(Oc1ccnc2cc(Cl)ccc12)N1CCOCC1,-1.74
24,CS(=O)(=O)N1CCN(c2nc3ccc(Cl)cc3s2)CC1,5.72

row,Structure (SMILES),"hERG current change (%, negative = inhibition) at 10uM [%]"
1,Cc1ccc(C)n1NC(=O)c1ccco1,14.8
2,CCN1C(=O)N[C@@H](c2cccs2)C(C(=O)OC)=C1C,10.2
3,CCSC1=N/C(=C\C=C2/Oc3ccccc3N2CC)C(=O)S1,-3.2
4,Cc1c2cnn(CC(=O)N3CCC4(CC3)OCCO4)c(=O)c2c(C)n1Cc1ccccc1,-0.415
5,O=C(Nc1ccccc1C(=O)N1CCCCC1)c1cc(F)c(F)cc1Cl,1.47
6,CCCCc1ccc(NC(=O)CSc2nc(=O)n(CCN(CC)CC)c3c2CCC3)cc1,-65.8
7,COc1ccc(C(CNC(=O)C(C)c2ccc3cc(OC)ccc3c2)N(C)C)cc1 (stereo not drawn),-7.44
8,Cc1ccc(OCC(=O)N2CCN(C(=O)c3ccco3)CC2)cc1,-37.7
9,Cc1cc(C)c2c(n1)nn1c(N3CCN(c4ccccc4)CC3)cc(C)nc21,4.66
10,Cc1csc(-c2coc3cc(O)cc(C)c3c2=O)n1,2.27
11,O=C(c1ccccc1)N1CCN(CCc2ccccc2)CC1,-43.6
12,O=C(COC(=O)c1ccc([N+](=O)[O-])o1)Nc1cccc(S(=O)(=O)N2CCCCC2)c1,-56.6
13,CCOc1ccccc1C(=O)OCC(=O)NCCNC(=O)COC(=O)c1ccccc1OCC,5.95
14,COc1ccc(N2CCN(CCCn3c(=S)[nH]c4ccccc4c3=O)CC2)cc1,-36.7
15,CC(=O)Nc1cc2c(cc1C(=O)c1ccc(C)cc1)OCCO2,5.77
16,CCCc1cc(Nc2cccc(OCC)c2)n2ncnc2n1,-68
17,CCOCCCn1c(=N)c(C(N)=S)cc2c(=O)n3cccc(C)c3nc21,-82.6
18,CCOC(=O)C1CCN(C(=O)Nc2ccc3oc(C)nc3c2)CC1,7.35
19,COc1ccc(C(=O)C2CCCN(C(=O)Cc3c(C)noc3C)C2)cc1OC (stereo not drawn),-3.81
20,CCn1c(=S)sc2c(=O)n(CC(=O)Nc3cccc(Cl)c3)c(C)nc21,6.27
21,C/C(=N\NC(=O)Nc1ccccc1)c1ccccc1,9.14
22,COc1cnc(-c2ccccc2)nc1Oc1cccc(C)c1C,-0.114
23,CCCCN(C)C(=O)c1cc2c(s1)-c1ccccc1S(=O)(=O)C2,-56.5
24,CN(C)c1nc2ccccc2c(N)c1-c1ccccc1.O=C(O)C(=O)O,-65.9

row,Structure (SMILES),"hERG current change (%, negative = inhibition) at 10uM [%]"
1,COc1cc(C)c(CN2CC=C(c3ccc(F)cc3)CC2)cc1C,-37.2
2,Cc1ccc(NC(=O)CS(=O)CC(=O)NC2CCN(Cc3ccccc3)CC2)c(C)c1 (stereo not drawn),-3.54
3,Cc1csc(=O)n1CCC(=O)OCC(=O)c1ccc(Br)cc1,-18.4
4,CCN(C(=O)COc1cccnc1[N+](=O)[O-])C1CCS(=O)(=O)C1 (stereo not drawn),-0.18
5,O=C(N/N=C/c1ccc(OC(=O)c2cccc(F)c2)cc1)c1cccnc1,-69.6
6,CN(C(=O)CN1C(=O)C2C3CC(C(Br)C3Br)C2C1=O)C1CCCCC1 (stereo not drawn),-8.93
7,CCOc1ccccc1NC(=O)Cn1c(-c2ccc(Cl)cc2)noc1=O,-2.01
8,COCCCNC(=O)c1cc(-c2cccnc2)nc2ccccc12,16.6
9,CSCCC(NC(=O)c1ccccc1Br)C(=O)NNC(=O)c1csc(N2CCOCC2)n1 (stereo not drawn),-33.5
10,Cc1ccc(C)c(N2CCN(S(=O)(=O)c3ccc4c(c3)C(C)(C)C(=O)N4C)CC2)c1,3.88
11,O=C(CSc1cccc[n+]1[O-])Nc1cc(S(=O)(=O)N2CCOCC2)ccc1N1CCOCC1,16
12,COCCN1CCN(Cc2cn(C)nc2-c2cccc(Cl)c2)CC1,-15.7
13,CC(=O)Nc1ccc2nc(NC(=O)C(Cl)(Cl)Cl)sc2c1,31.1
14,COc1ccc(-c2nn(CCC#N)cc2C(=O)NCc2ccccc2)cc1OC,-42.3
15,Cn1cc(CN2CCC(C(O)CCc3ccccc3)CC2)c(-c2ccccc2F)n1 (stereo not drawn),-71.3
16,CCOC(=O)N1CCC(N2CCCC(C(=O)c3cccc(OC)c3)C2)CC1 (stereo not drawn),-64.8
17,CCc1cc2c3c(c1)C(C)CC(C)(C)N3C(=O)C2=O (stereo not drawn),-15.6
18,O=C(Nc1ccc(CN2CCOCC2)cc1)c1cc2ccccc2o1,-50.2
19,COc1ccc(C(=O)Nc2cc(C(=O)O)cc(C(=O)O)c2)cc1Cl,19.5
20,OC1CCN(Cc2ccc(OCc3ccccc3)cc2)CC1,-5.07
21,O=c1[nH]c2cc3c(cc2cc1CN(Cc1cccnc1)C(=S)NCc1ccco1)OCCO3,-5.62
22,O=C(CSc1ccc(Br)cc1)N1CCN(C(=O)c2ccco2)CC1,-62.4
23,COc1ccc(/C=C(\NC(=O)c2ccc(C)cc2)C(=O)N2CCCCC2)cc1,-55.2
24,C[C@H]1CN=C(N(C)C)N1CCc1ccc(F)cc1,-12.4
